Reference: PubChem BioAssay (Tox21)
Where “and” joins values, the source holds several entries; their conditions need not be identical. Equal values may be shown once. Results filed as inconclusive are left out. Entries that show only a call come without a potency. A structure can be active in one record and inactive in another. Calls of active or inactive are those of the source. Unless noted, calls come from the whole dose curve.

What was measured:
[1] = Nuclear factor erythroid 2-related factor 2/antioxidant responsive element (Nrf2/ARE) small molecule agonists: qHTS cell viability counter screen in human keratinocytes (AID 1919968; active = well fitted curve in the direction sought with a large enough effect in the repeat runs; an effect the other way counts as inactive or inconclusive; note: nearly all actives have a fitted effect of over 55% in size; note: potency is the fitted concentration of half-maximal effect)
How it was run: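 Cytotoxicity was multiplexed with the Nrf2/ARE luciferase assay in the same wells. Stably transfected HaCaT keratinocytes were treated with test compounds for 23 h at 37 C. Cell viability was then measured by CellTiter-Fluor fluorescence.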

[2] = Nuclear factor erythroid 2-related factor 2/antioxidant responsive element (Nrf2/ARE) small molecule agonists: luciferase reporter gene qHTS assay in human keratinocytes (AID 1919969); note: nearly all actives have a fitted effect of over 35% in size; note: potency is the fitted concentration of half-maximal effect
[3] = molecular target: Gonadotropin-releasing hormone receptor (Homo sapiens) (UniProt P30968); experiment: Human gonadotropin-releasing hormone receptor (GnRHR) small molecule agonists, calcium flux assay in GnRHR-HEK293 cells (AID 1920063); note: nearly all actives have a fitted effect of over 35% in size
Chain of Gonadotropin-releasing hormone receptor (Homo sapiens) (P30968 whole entry, looked up): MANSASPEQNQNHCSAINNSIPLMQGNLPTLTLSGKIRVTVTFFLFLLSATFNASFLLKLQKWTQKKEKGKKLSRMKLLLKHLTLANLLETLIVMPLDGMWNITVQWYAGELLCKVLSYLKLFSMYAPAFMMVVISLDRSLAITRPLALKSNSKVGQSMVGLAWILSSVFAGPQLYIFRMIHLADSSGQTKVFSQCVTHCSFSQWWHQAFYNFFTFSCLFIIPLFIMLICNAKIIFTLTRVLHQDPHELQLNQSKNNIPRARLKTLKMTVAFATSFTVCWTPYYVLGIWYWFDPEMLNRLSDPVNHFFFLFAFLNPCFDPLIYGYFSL
How it was run: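 Agonist activity was measured as intracellular calcium flux in HEK293 cells engineered to stably express human GnRHR. After dye loading for 1 hour at 37 C, compounds in DMSO were added and fluorescence was followed for 3 minutes.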

[4] = molecular target: KiSS-1 receptor (Homo sapiens) (UniProt Q969F8); experiment: Human kisspeptin (KISS1R) small molecule agonists, calcium flux assay in KISS1R-HEK293 cells (AID 1920064; active = well fitted curve in the direction sought with a large enough effect in the repeat runs; an effect the other way counts as inactive or inconclusive)
Chain of KiSS-1 receptor (Homo sapiens) (Q969F8 whole entry, looked up): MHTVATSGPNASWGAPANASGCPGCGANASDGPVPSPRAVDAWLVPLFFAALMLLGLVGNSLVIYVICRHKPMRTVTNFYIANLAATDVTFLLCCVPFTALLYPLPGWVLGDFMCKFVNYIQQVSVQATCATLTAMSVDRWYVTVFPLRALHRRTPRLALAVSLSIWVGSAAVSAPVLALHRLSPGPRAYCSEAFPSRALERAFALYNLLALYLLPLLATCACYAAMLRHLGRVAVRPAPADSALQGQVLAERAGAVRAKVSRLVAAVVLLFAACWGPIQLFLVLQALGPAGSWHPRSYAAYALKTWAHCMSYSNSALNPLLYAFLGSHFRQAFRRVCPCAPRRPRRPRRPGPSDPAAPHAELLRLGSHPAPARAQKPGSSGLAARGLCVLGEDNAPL
How it was run: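 Agonist activity is monitored as intracellular calcium rise in engineered HEK293 cells carrying human KISS1R. Cells are dye-loaded for 1 h at 37 C before compound addition, and fluorescence is recorded for 3 min.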

[5] = G protein-coupled receptor (GPCR) small molecule agonists, calcium flux assay: HEK293 wild type cell line counter screen (AID 1920065)
How it was run: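 Seed cells, incubate 18 h (37 C, 5% CO2); add calcium dye, 1 h at 37 C; pin-transfer compounds, ATP control or DMSO; read fluorescence 480/540 nm each second for 3 min.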

[6] = p53 small molecule agonists, cell-based qHTS assay with human liver microsomes (AID 1963577)
How it was run: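 Cells carrying a p53-responsive bla reporter were rested 5 h (37 C, 5% CO2) before compound transfer. Human liver microsomes plus NADPH, 0.5 mg/mL final apiece, supplied metabolism during the 16 h 37 C exposure.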

[7] = p53 small molecule agonists, cell-based qHTS assay with rat liver microsomes (AID 1963578)
How it was run: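 Fluorescence from a beta-lactamase reporter under a p53 response element was measured after cells had been incubated 16 h at 37 C with test compound and rat liver microsomes plus NADPH (0.5 mg/mL final each).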

[8] = p53 small molecule agonists, cell-based qHTS assay with human liver microsomes: qHTS cell viability counter screen (AID 1963579); note: nearly all actives have a fitted effect of over 45% in size
How it was run: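 Seed p53RE-bla cells at 4,000 per well; incubate 5 h at 37 C; add compound, human liver microsomes and NADPH; incubate 16 h at 37 C; add CellTiter-Glo; after 30 min at room temperature, read luminescence.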

[9] = p53 small molecule agonists, cell-based qHTS assay with rat liver microsomes: qHTS cell viability counter screen (AID 1963580); note: nearly all actives have a fitted effect of over 45% in size
How it was run: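 Rat liver microsome (0.5 mg/mL final) and NADPH (0.5 mg/mL final) co-incubation with compounds for 16 h at 37 C on HCT-116 p53RE-bla cells; cytotoxicity taken from intracellular ATP luminescence.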

[10] = p53 small molecule agonists, cell-based qHTS assay: qHTS cell viability counter screen (AID 1963581); note: nearly all actives have a fitted effect of over 45% in size
How it was run: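 Viability was counter-screened in parallel with the p53 agonist reporter by measuring intracellular ATP luminescence in the same HCT-116 p53RE-bla wells after 16 h compound treatment at 37 C.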

[11] = p53 small molecule agonists, cell-based qHTS assay (AID 1963582; active = well fitted activation curve with a large enough effect in the signal ratio in the repeat runs, not every such curve was filed as active; the % refers to the signal ratio)
How it was run: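 Cells carrying a p53-responsive bla reporter are treated with test compounds for 16 h at 37 C; beta-lactamase activity is then detected with LiveBLAzer B/G FRET substrate after 2 h at room temperature.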

[12] = molecular target: 5-hydroxytryptamine receptor 2A (Homo sapiens) (UniProt P28223); experiment: 5-hydroxytryptamine receptor 2A (HTR2A) small molecule agonists, cell-based qHTS assay (AID 1963587); note: nearly all actives have a fitted effect of over 30% in size; note: potency is the fitted concentration of half-maximal effect
Chain of 5-hydroxytryptamine receptor 2A (Homo sapiens) (P28223 whole entry, looked up): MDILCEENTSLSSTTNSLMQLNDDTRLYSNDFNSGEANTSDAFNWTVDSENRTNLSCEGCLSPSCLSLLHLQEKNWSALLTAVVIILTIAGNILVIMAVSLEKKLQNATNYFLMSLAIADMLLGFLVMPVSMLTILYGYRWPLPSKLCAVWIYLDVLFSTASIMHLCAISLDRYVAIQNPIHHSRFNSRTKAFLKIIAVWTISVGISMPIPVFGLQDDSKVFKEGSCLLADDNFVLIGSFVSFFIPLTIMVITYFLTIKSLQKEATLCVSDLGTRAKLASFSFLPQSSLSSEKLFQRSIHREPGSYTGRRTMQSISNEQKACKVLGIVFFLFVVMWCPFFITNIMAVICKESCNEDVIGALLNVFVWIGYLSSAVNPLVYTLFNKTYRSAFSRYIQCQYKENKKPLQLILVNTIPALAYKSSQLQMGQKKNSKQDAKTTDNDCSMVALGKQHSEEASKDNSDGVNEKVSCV
How it was run: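 Kinetic calcium-flux fluorescence (2 min, 1 sec intervals) after compound addition in agonist mode. HTR2A-CHO cells were cultured 18 h, then dye-loaded 1 h at 37 C.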

[13] = molecular target: Muscarinic acetylcholine receptor M1 (Homo sapiens) (UniProt P11229); experiment: Cholinergic receptor muscarinic 1 (CHRM1) small molecule agonists, cell-based qHTS assay (AID 1963589); note: nearly all actives have a fitted effect of over 35% in size
Chain of Muscarinic acetylcholine receptor M1 (Homo sapiens) (P11229 whole entry, looked up): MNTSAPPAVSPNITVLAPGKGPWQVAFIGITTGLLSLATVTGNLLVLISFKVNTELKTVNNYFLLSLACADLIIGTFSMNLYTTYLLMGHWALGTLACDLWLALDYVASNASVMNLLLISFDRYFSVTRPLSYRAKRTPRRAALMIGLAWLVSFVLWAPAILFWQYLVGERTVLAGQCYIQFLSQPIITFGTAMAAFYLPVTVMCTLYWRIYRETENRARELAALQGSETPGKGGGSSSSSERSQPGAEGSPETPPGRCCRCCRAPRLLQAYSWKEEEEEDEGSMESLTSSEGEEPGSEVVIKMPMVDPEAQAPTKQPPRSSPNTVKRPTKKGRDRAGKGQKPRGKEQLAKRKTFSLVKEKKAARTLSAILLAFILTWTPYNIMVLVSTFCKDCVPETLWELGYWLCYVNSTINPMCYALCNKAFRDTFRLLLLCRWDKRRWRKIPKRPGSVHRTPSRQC
How it was run: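 Cells were plated and incubated 18 h at 37 C/5% CO2, loaded with calcium dye for 1 h at 37 C, then treated with compounds in DMSO. Fluorescence was recorded kinetically at 1 sec intervals.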

[14] = cAMP Responsive Elements (CRE) small molecule agonists, cell-based qHTS assay (AID 1963590)
How it was run: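 Cells carrying a CRE-driven beta-lactamase reporter (HEK 293T) are seeded, incubated overnight (18 h), and treated with test compounds for 3 h at 37 C; reporter activity is then detected with a FRET substrate after 2 h at room temperature.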

[15] = cAMP Responsive Elements (CRE) small molecule antagonists, cell-based qHTS assay (AID 1963591; active = well fitted inhibition curve with a large enough effect in the signal ratio in the repeat runs, not every such curve was filed as active; the % refers to the signal ratio)
How it was run: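 Cells (CRE-bla HEK 293T, DMEM with 10% dialyzed FBS and 25 mM HEPES) are seeded and incubated 18 h. Compounds are added with NKH477 agonist at 0.25 uM final for 3 h, then FRET substrate for 2 h.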

[16] = molecular target: Beta-2 adrenergic receptor (Homo sapiens) (UniProt P07550); experiment: Adrenergic beta2 receptor (ADRB2) small molecule antagonists, cell-based qHTS assay (AID 1963592); note: series mostly up to about 92 µM; nearly all actives have a fitted effect of over 50% in size
Chain of Beta-2 adrenergic receptor (Homo sapiens) (P07550 whole entry, looked up): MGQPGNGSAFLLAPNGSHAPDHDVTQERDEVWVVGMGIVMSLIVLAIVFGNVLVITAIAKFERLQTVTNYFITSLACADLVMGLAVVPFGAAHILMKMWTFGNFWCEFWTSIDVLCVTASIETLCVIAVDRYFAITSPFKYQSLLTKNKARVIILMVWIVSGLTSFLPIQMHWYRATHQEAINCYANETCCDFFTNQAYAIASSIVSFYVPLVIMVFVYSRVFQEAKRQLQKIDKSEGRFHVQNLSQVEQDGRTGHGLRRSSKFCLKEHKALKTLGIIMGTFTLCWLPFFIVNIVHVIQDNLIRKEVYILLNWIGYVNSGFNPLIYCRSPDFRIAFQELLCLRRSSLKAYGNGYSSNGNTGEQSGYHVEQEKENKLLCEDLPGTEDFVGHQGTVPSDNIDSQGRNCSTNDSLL
How it was run: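 Assay format: CHO-ADRB2 cells, 18-20hr seeding at 37C/5% CO2, then compound plus 1nM isoproterenol agonist mix for 0.5hr RT. Homogeneous time-resolved fluorescence cAMP detection after 1hr, expressed as 665/615 nm ratio.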

[17] = molecular target: Beta-2 adrenergic receptor (Homo sapiens) (UniProt P07550); experiment: Adrenergic beta2 receptor (ADRB2) small molecule agonists, cell-based qHTS assay (AID 1963593);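 note: CHO cells stably overexpressing human ADRB2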
How it was run: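 CHO cells stably over-expressing ADRB2 were plated overnight at 37C, then dosed with compounds plus a stimulation mix containing 100uM IBMX and 25uM Ro-20-1724 for 0.5hr at room temperature. cAMP was measured by HTRF competition, 1hr.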

[18] = molecular target: Muscarinic acetylcholine receptor M1 (Homo sapiens) (UniProt P11229); experiment: Cholinergic receptor muscarinic 1 (CHRM1) small molecule antagonists, cell-based qHTS assay (AID 1963588); note: nearly all actives have a fitted effect of over 40% in size
How it was run: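 Compounds were tested at 15 concentrations in three independent runs. Dye-loaded CHRM1-CHO cells were exposed 5 min at room temperature before stimulation by acetylcholine added at 50nM. Intracellular calcium was read kinetically on FDSS for 3 min.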

[19] = molecular target: D(2) dopamine receptor (Homo sapiens) (UniProt P14416); experiment: Dopamine D2 receptor (DRD2) small molecule agonists, cell-based qHTS assay (AID 1963594); note: nearly all actives have a fitted effect of over 35% in size
Chain of D(2) dopamine receptor (Homo sapiens) (P14416 whole entry, looked up): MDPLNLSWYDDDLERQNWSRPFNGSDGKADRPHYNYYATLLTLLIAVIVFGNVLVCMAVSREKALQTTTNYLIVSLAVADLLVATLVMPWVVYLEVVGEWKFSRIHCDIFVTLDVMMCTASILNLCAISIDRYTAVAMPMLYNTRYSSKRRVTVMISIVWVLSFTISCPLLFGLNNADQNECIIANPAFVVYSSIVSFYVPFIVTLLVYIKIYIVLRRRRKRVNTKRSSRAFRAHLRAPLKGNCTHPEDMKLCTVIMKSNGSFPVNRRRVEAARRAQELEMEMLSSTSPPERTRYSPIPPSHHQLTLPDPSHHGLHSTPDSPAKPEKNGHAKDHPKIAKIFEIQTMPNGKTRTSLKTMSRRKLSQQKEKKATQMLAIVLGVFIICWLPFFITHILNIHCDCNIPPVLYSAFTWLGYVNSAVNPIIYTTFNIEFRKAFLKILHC
How it was run: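 cAMP accumulation in DRD2-HEK293 cells measured by HTRF after 1 h detection; compounds added 10 min before NKH477 (200nM […]) forskolin-analogue stimulation, 30 min at room temperature, with Ro20-1724 present at 0.1 mM final.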

[20] = molecular target: D(2) dopamine receptor (Homo sapiens) (UniProt P14416); experiment: Dopamine D2 receptor (DRD2) small molecule antagonists, cell-based qHTS assay (AID 1963595; active = well fitted inhibition curve with a large enough effect in the signal ratio in the repeat runs, with a control signal flat; the % refers to the signal ratio)
How it was run: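 Stable D2 receptor HEK293 line, 24 h after seeding. Compound preincubated 10 min, then quinpirole (12 nM) with forskolin analogue NKH477 (200 nM), 30 min, room temperature. Detection by time-resolved FRET of cAMP.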

| SMILES | Potency [1] | Potency [2] | Potency [3] | Potency [4] | Potency [5] | Potency [6] | Potency [7] | Potency [8] | Potency [9] | Potency [10] | Potency [11] | Potency [12] | Potency [13] | Potency [14] | Potency [15] | Potency [16] | Potency [17] | Potency [18] | Potency [19] | Potency [20] |
| --- | --- | --- | --- | --- | --- | --- | --- | --- | --- | --- | --- | --- | --- | --- | --- | --- | --- | --- | --- | --- |
| CCN1CCCC(OC(=O)C(c2ccccc2)c2ccccc2)C1 (stereo unspecified) | inactive | inactive | inactive | inactive | inactive | inactive | inactive | inactive | inactive | inactive | inactive | 0.0756 µM (active) | inactive | inactive | inactive | inactive | inactive | – | – | – |
| CC(C)CC=O | inactive | inactive | inactive | inactive | inactive | inactive | inactive | inactive | inactive | inactive | inactive | inactive | – | inactive | inactive | inactive | – | inactive | inactive | inactive |
| Clc1ccc2c(c1)Nc1ccccc1S2 | inactive | inactive | inactive | inactive | inactive | inactive | inactive | inactive | inactive | inactive | inactive | inactive | inactive | inactive | inactive | inactive | – | – | inactive | inactive |
| CC1CCC(C(C)(C)O)CC1 (stereo unspecified) | inactive | inactive | inactive | inactive | inactive | inactive | inactive | inactive | inactive | inactive | inactive | inactive | inactive | inactive | inactive | inactive | inactive | – | inactive | inactive |
| CCC(=O)OC/C=C(\C)CCC=C(C)C | inactive | inactive | inactive | inactive | inactive | inactive | inactive | inactive | inactive | inactive | inactive | inactive | inactive | inactive | inactive | inactive | inactive | – | inactive | inactive |
| CCCC[O][Al]([O]CCCC)[O]CCCC | inactive | inactive | inactive | inactive | inactive | inactive | inactive | inactive | inactive | inactive | inactive | inactive | – | – | inactive | inactive | – | inactive | – | – |
| CC1=CC(C)C(C=O)CC1 (stereo unspecified) | inactive | inactive | inactive | inactive | inactive | inactive | inactive | inactive | inactive | inactive | inactive | inactive | inactive | inactive | inactive | – | inactive | – | – | inactive |
| O=C[C@H](O)[C@H](O)[C@H](O)CO | inactive | inactive | inactive | inactive | inactive | inactive | inactive | inactive | inactive | inactive | inactive | inactive | inactive | inactive | inactive | inactive | inactive | – | inactive | inactive |
| CCc1ccc(Br)cc1 | inactive | inactive | inactive | inactive | inactive | inactive | inactive | inactive | inactive | inactive | inactive | inactive | inactive | inactive | inactive | inactive | inactive | – | inactive | inactive |
| COC(=O)CCC(=O)O | inactive | inactive | inactive | inactive | inactive | inactive | inactive | inactive | inactive | inactive | inactive | inactive | inactive | inactive | inactive | inactive | inactive | – | inactive | inactive |
| O=C1c2cccc(O)c2C(=O)c2c(O)cccc21 | inactive and 3.35 µM (active) | 27.6 µM (active) | inactive | inactive | inactive | inactive | inactive | inactive | inactive | inactive | inactive | inactive | – | inactive | – | – | inactive | inactive | inactive | inactive |
| c1ccc2ncccc2c1 | inactive | inactive | inactive | inactive | inactive | inactive | inactive | inactive | inactive | inactive | inactive | inactive | – | inactive | inactive | inactive | – | inactive | inactive | inactive |
| CCOC(=O)c1cc(=O)c2c(OCC(COc3cccc4oc(C(=O)OCC)cc(=O)c34)OC(=O)[C@@H](N)CCCCN)cccc2o1 | inactive | inactive | inactive | inactive | inactive | inactive | inactive | inactive | inactive | inactive | inactive | inactive | inactive | – | inactive | inactive | inactive | – | – | inactive |
| Cc1sccc1Br | inactive | inactive | inactive | inactive | inactive | inactive | inactive | inactive | inactive | inactive | inactive | inactive | inactive | inactive | inactive | inactive | inactive | – | inactive | inactive |
| Cn1ccnc1 | inactive | inactive | inactive | inactive | inactive | inactive | inactive | inactive | inactive | inactive | inactive | inactive | inactive | inactive | – | inactive | – | – | – | – |
